{"source": "PubChem BioAssay (EPA / NIEHS)", "note": "Records with an inconclusive call do not appear. The source made the active and inactive calls. Rule for the calls: active = hit-call score of the fitted dose curve at least 0.9, where 1 is the maximum; inconclusive = response in the unintended direction; inactive = score below 0.9.", "data": [{"read-out": "Glyceraldehyde-3-phosphate dehydrogenase (Homo sapiens) (UniProt P04406)", "experiment": "CLD_GAPDH_24hr: CellzDirect (CLD) Gene Expression Assay for Baseline Control (Glyceraldehyde 3-phosphate dehydrogenase) at 24 hours (AID 2283692)", "method": "CLD_24hr is a cell-based, multiplexed-readout assay that uses hepatocyte, a human liver primary cell, with measurements taken at 24 hours after chemical dosing in a 96-well plate.CLD_GAPDH_24hr is one of 16 assay component(s) measured or calculated from the CLD_24hr assay. It is designed to make measurements of mRNA induction, a form of inducible reporter, as detected with chemiluminescence signals by Quantitative Nuclease Protection Assay (qNPA) technology.Data from the assay component CLD_GAPDH_24hr was analyzed at the endpoint, CLD_GAPDH_24hr, in the positive analysis fitting direction relative to DMSO as the negative control and baseline of activity. Using a type of inducible reporter, gain-of-signal activity can be used to understand changes in the reporter gene as they relate to the gene GAPDH. Furthermore, this assay endpoint can be referred to as a secondary readout, because this assay has produced multiple assay endpoints where this one serves a background control function. To generalize the intended target to other relatable targets, this assay endpoint is annotated to the background measurement intended target family, where subfamily is baseline control.\nHuman hepatocyte cultures were treated daily for two consecutive days with fresh dosing solutions containing appropriate concentrations of the 320 ToxCast chemicals (chemical identities were blinded to CellzDirect and other ToxCast collaborators), vehicle control (0.2% DMSO), and positive control inducers as summarized in Table 1. Due to the large number of treatment groups and chemicals examined, the ToxCast chemicals were divided into two groups (spanning two independent cultures of hepatocytes from separate donor preparations (Hu778: ToxCast plates 1 and 2; Hu776: ToxCast plates 3 and 4). Each preparation of human hepatocyte cultures was treated with respective vehicle control, medium only control, set of six positive controls/reference chemicals for the five hepatic receptor pathways, and a subset of eight of the ToxCast chemicals (indoxacarb, pyrithiobac-sodium, norflurazon, cyhalofop-butyl, methomyl, thiram, acetochlor, and propiconazole). These replicate data, coupled with internal replicates designed within the blinded ToxCast chemical library, provided additional data to evaluate interindividual differences between hepatocyte preparations and their potential impact on chemical profiles.Cell morphology and integrity were evaluated using phase-contrast microscopy as an indicator of hepatocyte cell health (Tyson & Green, 1987). Cultures for each treatment group (i.e., media, vehicle [0.2% DMSO], positive control inducers [multiple concentrations], and the ToxCast chemicals [multiple concentrations]) were observed and cell morphology was assessed relative to vehicle control cultures at each harvest time point (0, 6, 24, or 48 h). […] Images were evaluated at the conclusion of the study to assess changes in cell integrity and account for the effects of chemical exposure on uncharacteristic changes in concentration-dependent gene expression profiles. The results from these determinations of apparent cytotoxicity were annotated (yes/no) alongside the corresponding qNPA data for reference.At the conclusion of each treatment period, hepatocyte cultures (96-well) were washed with 1 volume of HBSS, lysed by addition of 25 ul ArrayPlate lysis buffer (HTG, Tucson, AZ), and 70 ul/well of Denaturation Oil, denatured by incubation at 95C for 10 min, and frozen at approximately -70C until analysis by nuclease protection assay (qNPA) (Roberts et al., 2007). For qNPA analysis, cell lysates were thawed at 50C for approximately 30 min, qNPA probes were added, and samples were incubated at 95C for 10 min to begin the detection process by denaturing the target RNA, dissociating the duplexes and secondary structure hybridization. At the conclusion of the hybridization period, S1 nuclease reagent was added to each sample to digest all nonprotected nucleotides at 50C for 60-90 min. […]", "values": [{"smiles": "OCCOc1ccccc1", "outcome": "inactive"}, {"smiles": "COC(=O)c1ccccc1S(=O)(=O)NC(=O)Nc1nc(C)nc(OC)n1", "outcome": "inactive"}, {"smiles": "O=C(O)C(F)(F)C(F)(F)C(F)(F)C(F)(F)C(F)(F)C(F)(F)C(F)(F)F", "outcome": "inactive"}, {"smiles": "Cc1[nH]c(=O)n(C(C)(C)C)c(=O)c1Cl", "outcome": "inactive"}, {"smiles": "CNC(=O)Oc1cccc(N=CN(C)C)c1", "outcome": "inactive"}, {"smiles": "Oc1cc(Cl)ccc1Oc1ccc(Cl)cc1Cl", "outcome": "inactive"}, {"smiles": "CCC(C)(NC(=O)c1cc(Cl)c(C)c(Cl)c1)C(=O)CCl", "note": "(configuration not stated)", "outcome": "inactive"}, {"smiles": "Oc1ccc(Cl)cc1Cc1ccccc1", "outcome": "inactive"}, {"smiles": "N#CN", "outcome": "inactive"}, {"smiles": "O=C(O)COc1ccc(Cl)cc1Cl", "outcome": "inactive"}, {"smiles": "CCOCN(C(=O)CCl)c1c(C)cccc1CC", "outcome": "inactive"}, {"smiles": "O=[N+]([O-])/N=C1\\NCCN1Cc1ccc(Cl)nc1", "outcome": "inactive"}, {"smiles": "COC(=O)c1ccccc1CS(=O)(=O)NC(=O)Nc1nc(OC)cc(OC)n1", "outcome": "inactive"}, {"smiles": "CC(C)N(C(=O)COc1nnc(C(F)(F)F)s1)c1ccc(F)cc1", "outcome": "inactive"}, {"smiles": "O=S(=O)(O)C(F)(F)C(F)(F)C(F)(F)C(F)(F)C(F)(F)C(F)(F)C(F)(F)C(F)(F)F", "outcome": "inactive"}, {"smiles": "N#Cc1c(Cl)c(Cl)c(Cl)c(C#N)c1Cl", "outcome": "inactive"}, {"smiles": "CNC(=O)Oc1ccccc1OC(C)C", "outcome": "inactive"}, {"smiles": "C#CCN1C(=O)COc2cc(F)c(N3C(=O)C4=C(CCCC4)C3=O)cc21", "outcome": "inactive"}, {"smiles": "[2H]C1([2H])[n+]2ccccc2-c2cccc[n+]2C1([2H])[2H]", "outcome": "inactive"}, {"smiles": "Cc1cc(C)nc(NC(=O)NS(=O)(=O)c2ccccc2C(=O)OC2COC2)n1", "outcome": "inactive"}, {"smiles": "CN1CSC(=S)N(C)C1", "outcome": "inactive"}, {"smiles": "CCOc1nc(NC)nc(NC(=O)NS(=O)(=O)c2ccccc2C(=O)OC)n1", "outcome": "inactive"}, {"smiles": "O=C(Nc1ccccc1)Nc1cnns1", "outcome": "inactive"}, {"smiles": "COc1cc(OC)nc(NC(=O)NS(=O)(=O)c2cc(NC=O)ccc2C(=O)N(C)C)n1", "outcome": "inactive"}, {"smiles": "CNC(=O)CSP(=S)(OC)OC", "outcome": "inactive"}, {"smiles": "COP(=O)(OC)OC=C(Cl)Cl", "outcome": "inactive"}, {"smiles": "O=C1c2ccccc2C(=O)N1SC(Cl)(Cl)Cl", "outcome": "inactive"}]}]}
